Source: PubChem BioAssay (National Center for Advancing Translational Sciences (NCATS))
In the library only some 18% were active in any assay of this set; here they are far more common.
DT40 TDP1 CPT: DT40-hTDP1 cell growth loss with CPT | chicken DT40 Tdp1-/-;hTDP1 cells + 20 nM CPT, ATP luminescence, 48 h | Potency, µM (doses to about 46.2 µM), for the others: at the highest dose activity change, negative = growth inhibition, most hits filed as inhibitors | hit rate 12% among 420,000 | AID 686979; also: potency is read from the fitted curve at half-maximal effect; nearly all actives have a fitted effect of over 55% in size
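Chicken DT40 Tdp1-/- cells complemented with human TDP1, 400 cells/well, exposed to compounds plus 20 nM camptothecin for at least 48 h at 37 C; viability read as ATP content by CellTiter-Glo luminescence.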
IL1B secr inh: inhibitors of inflammasome signaling (IL-1 beta secretion) | THP-1 LPS/ATP IL-1B secretion, AlphaLISA, 16 h; hits give low values | activity change, % at 57.5 µM | hit rate 4.7% among 360,000; in the data active = activity change below about -50%; inconclusive = mostly about -30% to -49%
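Secreted IL-1B measured by AlphaLISA bead assay after 16 h compound exposure of THP-1 cells; compounds (final up to 57.5 uM) added 1 h before LPS (250 ng/mL) and ATP (1.25 mM) stimulation; lower signal means less secretion.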
LDHA inh: inhibitors of human lactate dehydrogenase A | hit rate 0.15% among 480,000 | purified LDHA, NADH/diaphorase-resazurin fluorescence; hits give low values | activity change, % (values are at about 110 or 230 µM); in the data active = activity change below about -30%; inconclusive = mostly about -25% to -30%;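 also: plate controls were DMSO wells for no effect and wells without enzyme for full effect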
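Resorufin fluorescence (ex540/em590), read at 0 and 20 min after diaphorase/resazurin addition, reports the NADH left after a 5 min room-temperature reaction of 2 nM human LDH5 with 0.06 mM NADH and 0.2 mM pyruvate.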
DT40 TDP1 no CPT: qHTS for Inhibitors of human tyrosyl-DNA phosphodiesterase 1 (TDP1): qHTS in cells in absence of CPT. DT40 Tdp1-/- hTDP1 cells, no CPT, ATP luminescence, 48 h. hit rate 15% among 420,000. Potency, µM (series often up to 46.2 µM), without a hit: top-dose activity change, negative = growth inhibition, actives largely listed as inhibitors; also: potency is read from the fitted curve at half-maximal effect; nearly all actives have a fitted effect of over 55% in size
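Growth of hTDP1-complemented DT40 Tdp1-knockout cells is measured by ATP luminescence after at least 48 hr compound exposure at 37 °C, with DMSO substituting for the 20 nM CPT used in the parallel screen.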
Gal4-VP16 FLuc: inhibits Gal4-VP16 luciferase reporter, ROR gamma counter-screen; Drosophila S2 Gal4-VP16 UAS-luciferase, luminescence, 20 h; Potency, µM (top dose mostly 53.6 µM), for the others: at the highest dose activity, negative = inhibition, usual class: inhibitors; hit rate 3.5% among 310,000;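 also: Gal4-VP16 expression switched on by copper sulfate through the metallothionein promoter; potency is read from the fitted curve at half-maximal effect; nearly all actives have a fitted effect of over 50% in size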
RORgamma inh: inhibitors of mouse ROR gamma transcriptional activity. Drosophila S2 Gal4-RORgamma UAS-luciferase reporter, 20 h. Potency, µM (top dose mostly 53.6 µM), for inactives: at the highest dose activity change, negative = inhibition, most hits filed as inhibitors. hit rate 5.4% among 310,000. AID 2551; also: potency is read from the fitted curve at half-maximal effect; nearly all actives have a fitted effect of over 60% in size
Target sequence (P51450 whole entry, looked up, the tested form may be a part): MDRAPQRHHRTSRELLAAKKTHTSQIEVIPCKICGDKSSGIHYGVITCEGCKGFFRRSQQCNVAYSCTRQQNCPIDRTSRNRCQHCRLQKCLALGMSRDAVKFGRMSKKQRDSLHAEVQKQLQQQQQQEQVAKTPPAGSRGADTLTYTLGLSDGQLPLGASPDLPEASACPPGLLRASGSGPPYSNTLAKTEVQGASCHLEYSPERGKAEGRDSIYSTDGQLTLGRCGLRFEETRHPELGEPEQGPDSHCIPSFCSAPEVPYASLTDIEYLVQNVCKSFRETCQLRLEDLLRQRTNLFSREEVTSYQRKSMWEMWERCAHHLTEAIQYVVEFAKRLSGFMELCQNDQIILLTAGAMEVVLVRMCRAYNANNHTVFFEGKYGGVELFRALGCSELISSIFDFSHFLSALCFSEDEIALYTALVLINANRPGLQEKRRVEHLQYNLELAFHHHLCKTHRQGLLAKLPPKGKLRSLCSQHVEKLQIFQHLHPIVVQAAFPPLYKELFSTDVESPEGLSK
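Drosophila Schneider cells stably carrying a metallothionein-driven Gal4 DBD–ROR gamma fusion and a UAS-Photinus luciferase reporter were exposed to compound for 1 hr, then induced with copper sulfate (700 uM final) for 20 hr at ambient temperature before luminescence reading.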
* marks the source's active call; other numbers are inactive results; ? = inconclusive; · = no result given; [ ] = another dose, or the depositor's remark. Unless noted, calls follow the shape of the dose curve; as a rule, active = well fitted curve in the direction sought with a large enough effect; inconclusive = small, poorly fitted or top-dose-only effect, or another doubt; inactive = no such curve, though single readings can be large; an effect the other way counts as inactive or inconclusive. Unless noted, % is scaled to controls: 0 for no effect and ±100 for the full control effect.

SMILES | DT40 TDP1 CPT | IL1B secr inh | LDHA inh | DT40 TDP1 no CPT | Gal4-VP16 FLuc | RORgamma inh
O=C(NCC(=O)N1CCOCC1)OCc1ccccc1 | -10.1% | 8.1 | 1.6 | -9.6% | -16.7% | 12.4%
CCOC(=O)c1ccc(NC(=O)CC2S/C(=N/N=C/c3c[nH]c4ccccc34)NC2=O)cc1 (stereo not given) | -23.0% | -68.0* | -3.3 | ? | -16.8% | ?
Cc1nccn1-c1ccc(C#N)cc1 | · | · | 3.2 | · | · | ·
O=C(COc1cccc2cccnc12)N/N=C/c1ccccc1O | 14.6µM* | 91.1 | 0.5 | 10.3µM* | -5.3% | ?
COCc1cc(C)nc(OCC(=O)N/N=C/c2ccc(O)cc2O)c1C#N | -1.9% | 50.2 | 9.8 | ? | -2.8% | -41.1%
CCC1(c2ccccc2)NC(=O)N(CC(=O)Nc2cc(S(=O)(=O)N3CCCCC3)ccc2OC(C)C)C1=O (stereo not given) | 23.1µM* | ? | -0.8 | ? | · | ·
CCN(CC)CCCNc1oc(-c2ccccc2F)nc1C#N | · | · | -0.7 | · | · | ·
CN(C)c1ncnc2c1ncn2C1OC(CO)C(O)C1O (stereo not given) | 2.91µM* | 34.9 | -12.9 | 2.91µM* | -1.4% | 12.8%
COc1ccc(Oc2ccc(/C=C/C(=O)c3cccc(OC)c3)cc2[N+](=O)[O-])cc1 | 7.31µM* | -3.6 | 1.4 | 7.31µM* | ? | ?
CCSc1nc2sc3c(c2c(=O)n1-c1ccc(OC)cc1)CCN(C)C3 | ? | -17.2 | 0.1 | 16.4µM* | 5.3% | 14.9%
CN(C)c1ccc(C(CN)c2c[nH]c3ccccc23)cc1 (stereo not given) | 18.4µM* | 0.0 | 2.9 | 20.6µM* | -3.0% | 23.2%
COc1ccc(-c2cc(C(F)(F)F)nc(S(=O)(=O)CCC(=O)Nc3ccccc3)n2)cc1 | · | · | -5.0 | · | · | ·
CCCCNS(=O)(=O)c1cc(-c2nn(C)c(=O)c3ccccc23)ccc1C | ? | -65.0* | -11.8 | -0.9% | -5.6% | 1.0%
CCOC(=O)C1=C(C)O[C@]23OC(N)=C(C#N)[C@]12C(=O)c1ccccc13 | · | · | -6.5 | · | · | ·
CC(=O)Nc1cc(-c2ccc(N(C)C)cc2)cn2c(-c3ccc(F)c(Cl)c3)cnc12 | 18.4µM* | -17.0 | 7.1 | 14.6µM* | · | ·
CC(=O)c1cccc(NC(=O)CN(c2cc(C)cc(C)c2)S(=O)(=O)c2c(C)noc2C)c1 | 16.4µM* | · | -2.4 | 18.4µM* | · | ·
CC(NC(=O)NC1CCCCC1)C(c1cccs1)N1CCN(Cc2ccccc2)CC1 (stereo not given) | ? | -8.8 | -0.6 | ? | -18.0% | -15.3%
COc1cccc(CNc2nc3ccccc3n2CCN2CCCCC2)c1 | 12.6µM* | -9.6 | 5.1 | ? | 4.4% | -34.4%[10 µM]
CC(C)c1ccc(/C=C(\C#N)C(=O)NC2CCCC2)cc1 | · | · | 2.6 | · | · | ·
COc1ccc(N(C(=O)Cn2nnc3ccccc32)C2(C(=O)NC3CCCC3)CCCCC2)cc1 | ? | -57.6* | -4.5 | ? | 2.1% | 19.9%
O=C(N/N=C/c1ccccn1)c1ccc(NC(=O)c2ccccc2Cl)cc1 | -27.2% | -14.1 | -0.4 | ? | 1.7% | -19.3%
Cc1cccc(CSc2nc3c(c(-c4cccs4)c2C#N)CN(C)CC3)c1 | ? | ? | 1.9 | ? | -3.4% | 41.7%
NC(=S)Nc1cccc(Br)c1 | · | · | 0.1 | · | · | ·
Cc1cccc(/C=N/NC(=O)c2ccc(C(C)(C)C)cc2)c1 | · | · | 5.2 | · | · | ·
COc1cc2sc3cc(NCCCN4CCOCC4)ccc3c(=O)c2cc1OC | ? | -75.5* | 0.4 | ? | · | ·
SMILES | DT40 TDP1 CPT | IL1B secr inh | LDHA inh | DT40 TDP1 no CPT | Gal4-VP16 FLuc | RORgamma inh
COc1ccc2nc(Nc3ccccc3OC)sc2c1 | ? | -8.5 | 0.2 | 20.6µM* | ? | ?
O=C(Nc1ccc2nc(-c3ccco3)c(-c3ccco3)nc2c1)NC1CC1 | 20.6µM* | -2.1 | 13.5 | 23.1µM* | 28.9% | -14.0%
O=C(NCc1ccccc1)c1nc[nH]c1C(=O)N1CCc2ccccc2C1 | ? | 6.5 | -5.4 | ? | · | ·
CC(C)(C#N)C(=O)NCc1ccccc1OCc1ccccc1 | · | · | 6.1 | · | · | ·
COc1cc(C(=O)OCC(=O)NCc2ccc(F)cc2)ccc1OCC(C)C | ? | -6.9 | 2.6 | 16.4µM* | · | ·
Cc1ccc(NC(=O)Cc2nnc(SC(C)C(=O)Nc3ccc4c(c3)OCO4)n2C)cc1 (stereo not given) | · | · | 3.9 | · | · | ·
CCOC(=O)c1ccc(CN(Cc2ccc(C)cc2)S(=O)(=O)c2ccc(NC(C)=O)cc2)cc1 | ? | · | 10.1 | 14.6µM* | · | ·
Cc1cc(C)cc(Oc2cc(NC(=O)c3cn(C)nc3C)cc([N+](=O)[O-])c2)c1 | 2.24µM* | 4.8 | -11.7 | 1.41µM* | 7.94µM* | ?
COc1ccc(/C=C2\Oc3c(ccc(OS(C)(=O)=O)c3C)C2=O)cc1 | · | · | 5.1 | · | · | ·
CC(=O)c1ccc(S(=O)(=O)Nc2ccc(S(=O)(=O)N3CCCCC3)cc2)cc1 | -19.8% | 0.0 | 0.3 | 3.2% | · | ·
O=C(Nc1ccc(F)cc1F)c1ccc(S(=O)(=O)C2CCS(=O)(=O)C2)cc1 (stereo not given) | · | · | 0.9 | · | · | ·
Cc1c(C(=O)Nc2ccc(S(=O)(=O)C(F)F)cc2)oc2ccccc12 | · | · | 4.6 | · | · | ·
CC(=O)c1cccc(NC(=O)C2Cc3c(-c4cccc(F)c4)ccnc3O2)c1 (stereo not given) | 18.4µM* | 0.0 | -2.5 | ? | · | ·
O=C(O)CCc1ccc(S(=O)(=O)Nc2ccccc2C(=O)Nc2ccccc2)cc1 | · | · | 0.1 | · | · | ·
Cc1ccc(C(=O)N/N=C/c2cccc(C)c2)cc1 | · | · | -4.1 | · | · | ·
O=C(NC1CCCCC1)c1cccc(OCc2ccccc2)c1 | ? | -73.6* | -11.1 | ? | -6.9% | 13.8%
Cn1nc(C(C)(C)C)cc1NC(=O)C(C)(C)Oc1ccc(Cl)cc1 | · | · | 4.8 | · | · | ·
COc1ccc(NC(=O)c2oc3ccccc3c2NC(=O)c2ccco2)c(OC)c1 | 6.31µM* | 8.1 | -1.9 | ? | 9.5% | -4.3%
COc1ccc(/C=C/C(=O)c2ccc3c(c2)OCCO3)cc1[N+](=O)[O-] | ? | -55.1* | 0.9 | 14.6µM* | 1.0% | 0.5%
CCC(=O)N1N=C(c2ccsc2)CC1c1ccc2nccnc2c1 (stereo not given) | · | · | -5.1 | · | · | ·
COc1cccc(Nc2nc3ccccc3nc2NS(=O)(=O)c2cccs2)c1 | 9.2µM* | ? | -6.8 | 10.3µM* | ? | ?
CC(C)=CC(=O)NC(c1cccs1)C(C)C (stereo not given) | · | · | 1.0 | · | · | ·
Cc1ccc(C2=NNC(c3cccc(F)c3)S2)cc1 (stereo not given) | -17.3% | 39.2 | -3.2 | -6.7% | 7.08µM* | 6.31µM*
COc1ccc(C(=O)C2CCCN(Cc3cc(C)c(O)c(C)c3)C2)c(OC)c1 (stereo not given) | ? | ? | -7.4 | 20.6µM* | 3.7% | 20.5%
c1ccc(C2=NN(c3ccccc3)CC2)cc1 | -10.4% | 31.6 | -3.3 | 3.7% | -26.5% | ?
